Shown are actives, neighbours in structure and some others; about 6.5% of the full set was active somewhere.
Vaccinia mCherry – qHTS for Stage-Specific Inhibitors of Vaccinia Orthopoxvirus: mCherry Reporter Primary qHTS; Potency, µM (top dose mostly 36.5 µM), for the others: at the highest dose activity change, negative = inhibition, actives largely listed as inhibitors; AID 720579, 2013; Vaccinia virus mCherry reporter infection, fluorescence; 310,000 compounds, 0.63% hits; calls by dose curve; tested in A549 cells; note: potency is the fitted concentration of half-maximal effect; nearly all actives have a fitted effect of over 35% in size
FMDV antiviral – High Throughput Screening for Foot and Mouth Disease Virus Antivirals; FMDV antiviral cell-based qHTS; Potency, µM (series often up to 57.9 µM), for inactives: at the highest dose activity change, negative = inhibition, most hits filed as inhibitors; 410,000 compounds, 1.2% hits; AID 1159524, 2015; calls by dose curve; tested in HEK293T cells; note: read-out not given here; potency is the fitted concentration of half-maximal effect; nearly all actives have a fitted effect of over 45% in size
MARV entry inh – qHTS for inhibitors of binding or entry into cells for Marburg Virus; Marburg virus pseudotyped entry inhibition, cell reporter; Potency, µM (series often up to 37.8 µM), for the others: at the top dose activity change, negative = inhibition, usual class: inhibitors; 300,000 compounds, 1.8% hits; calls by dose curve; tested in HEK293 cells; note: potency is the fitted concentration of half-maximal effect
VACV Venus inh – qHTS for Stage-Specific Inhibitors of Vaccinia Orthopoxvirus: Venus Reporter Primary qHTS | Vaccinia virus Venus reporter expression, fluorescence | Potency, µM (highest dose often 36.5 µM), without a hit: top-dose activity change, negative = inhibition, usual class: inhibitors | 330,000 compounds, 0.46% hits | AID 720580, 2013; calls by dose curve; tested in A549 cells; note: potency is the fitted concentration of half-maximal effect; nearly all actives have a fitted effect of over 30% in size
LASV entry inh – qHTS for Inhibitors of binding or entry into cells for Lassa Virus | Lassa virus pseudotype entry inhibition, cell reporter | Potency, µM (doses to about 37.9 µM), without a hit: at the top dose activity change, negative = inhibition, most hits filed as inhibitors | 300,000 compounds, 1.2% hits | AID 540256, 2011; calls by dose curve; tested in HEK293 cells; note: potency is the fitted concentration of half-maximal effect; nearly all actives have a fitted effect of over 50% in size
HCMV inh – qHTS Assay for inhibitors of the human cytomegalovirus (HCMV); HFF cells, HCMV-luciferase reporter, 72 h; stronger effect = lower value; activity change, negative = inhibition, % at 57.5 µM; 410,000 compounds, 4.5% hits; AID 1259415, 2018; in the data active = activity change below about -60%; inconclusive = no clear call, values can overlap the other calls; inactive = above about -39%
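Two compound doses tested in HFFs infected with HCMV-luciferase, MOI 1 PFU/cell, 72 h at 37C. Lysate luminescence read with OneGlo; data normalized against buffer-only and 10uM Salinomycin inhibitor controls.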
Starred values were filed as active, the others as inactive; i = inactive; ? = inconclusive; / = no result given; + = active, no number; ! = not confirmed by another sample; [ ] = remark or other dose. % is set by controls: 0 for no effect and ±100 for the full control effect.

SMILES	Vaccinia mCherry	FMDV antiviral	MARV entry inh	VACV Venus inh	LASV entry inh	HCMV inh
CCOC(=O)C1=C(N)n2c(s/c(=C/c3ccco3)c2=O)=C(C(=O)OCC)C1c1ccco1 (centres undefined)	/	/	-18%	/	/	/
O=C(Nc1ccccc1Cl)Nc1cccnc1Cl	i	-16%	-18%[46.1 µM]	-1%	2%[46.1 µM]	-62*
O=C(N/N=C/c1cc(Br)ccc1O)C(=O)Nc1ccccc1OC(F)(F)C(F)F	/	-28%	?	/	?	-105*
Cc1ccc(/C=N/Nc2nnc(Cl)c3ccccc23)cc1	-14%	?	10µM*	4%	?	28
CC(C)CCNC(=O)C(C)N(Cc1ccc(F)cc1)C(=O)c1ccc(CN2CCCCC2)o1 (centres undefined)	/	-24%	-6%	/	-9%	1
Cc1cccc(N2CCN(S(=O)(=O)c3ccc4c(c3)C(C(C)C)C(=O)N4)CC2)c1C (centres undefined)	?	0%	/	-22%	1.3µM*	?
N/C(CCS(=O)(=O)c1ccc(Cl)cc1)=N\OC(=O)c1ccccc1C(F)(F)F	i[7.34 µM]	-23%	?	-20%[7.34 µM]	22µM*	-11
O=C(N1CCC[C@@H]1c1noc2ccccc12)C(F)(F)F	/	/	/	/	/	-9
O=C(CNc1cccc(S(=O)(=O)N2CCOCC2)c1)Nc1ccc(C(F)(F)F)cc1	-12%	32µM*	?	-23%	-19%	-11
Fc1ccc(NCc2nnc3n2CCCCC3)cc1Cl	-5%	-19%	/	-3%	-22%[46.1 µM]	7
CC1=C(C(=O)Nc2cc(C)cc(C)c2)C2(CCCCC2)OC1=O	-8%	-9%	3%[46.1 µM]	-8%	26%[46.1 µM]	16
COc1cccc(CNC(=O)c2c(OC)cc(=O)n3c2CCN(C(=O)C2=C(C)OCCO2)CC3)c1	-12%	31%	/	-8%	/	/
CCOc1ccccc1NC(=O)CSc1nc2c(oc3ccccc32)c(=O)n1-c1ccc(F)cc1	-4%	-6%	?	8%	/	9
CC=COC(=O)N[C@@H](c1ccccc1)[C@]1(C(=O)OCC)CCCC1=O	/	/	2%[14.2 µM]	/	/	/
Cc1ccccc1C(=O)Nc1nnc(-c2ccco2)s1	i	?	1.3µM*	4%	4.1µM*	16
CC(C)NC(=O)NC1N=NC(Nc2ccc(Cl)cc2)=N1 (centres undefined)	/	/	1%[46.1 µM]	/	/	/
C=C(C)C(=O)/C=C/CCC/C=C/C(=O)OCC	/	/	7%[14.2 µM]	/	/	/
CCOC(=O)C1(Cc2ccc(Cl)cc2)CCN(C(=O)c2sc(C)nc2C)CC1	/	32µM*	/	/	/	-76*
COc1ccc2c(c1)c(C(=O)N1CCN(C)CC1)c(C)n2-c1ccccc1	-23%	5%	3%	-18%	-3%	27
CCCCCCc1cc2cc(C(=O)NCc3ccccc3)c(=N)oc2cc1O	/	-11%	?	/	2%	-69*
O=C(CN1CCC(n2nnc3cc(F)ccc32)CC1)Nc1ccccc1N1CCOCC1	-24%	?	13µM*!	-14%	-3%	?
CCCCc1ccc(NC(=O)COc2cccc3c(=O)n(C)ccc23)cc1	?	?	/	?	?	-25
CC(C)C[C@@H]1COc2cc(NCCO)ccc2S(=O)(=O)N1	/	/	/	/	/	-7
CCCNC(=O)c1cn(CC)c2cc(N3CCN(C(=O)c4ccco4)CC3)c(F)cc2c1=O	/	0%	/	/	/	-36
COc1ccccc1NS(=O)(=O)c1cc(N2Cc3ccccc3C2=N)ccc1N1CCOCC1	-11%	26%	7.1µM*	-13%	?	?
SMILES	Vaccinia mCherry	FMDV antiviral	MARV entry inh	VACV Venus inh	LASV entry inh	HCMV inh
CCN(CC)S(=O)(=O)c1ccc2c(c1)N(CC(=O)N(C)Cc1ccccc1)C(=O)CO2	-5%	-4%	20%[46.1 µM]	2%	7%[46.1 µM]	-32
CCCCNC(=O)c1nc2cc(C)c(C)cc2nc1-c1cccc(C(F)(F)F)c1	/	/	/	/	/	-94*
COc1ccc2cc3cc(C(=O)Nc4ccccc4C)oc3nc2c1	-13%	-3%	-15%[46.1 µM]	?	4%[46.1 µM]	12
CNC(=O)C1CCC(Cn2c(=O)c3sccc3n(CC(=O)NCc3ccc(F)cc3)c2=O)CC1 (centres undefined)	-6%	-20%	/	-15%	-9%[46.1 µM]	33
COC(=O)c1c(NC(=O)c2ccc([N+](=O)[O-])o2)sc2c1CCN(C(C)C)C2	?	?	?	14µM*	?	?
COc1ccc(NC(=O)CCCS(=O)(=O)c2nc(-c3ccc(OC)c(OC)c3)cc(C(F)(F)F)n2)cc1OC	-19%[7.34 µM]	32µM*	?	-12%[7.34 µM]	?	-100*
O=C(COc1nsnc1N1CCOCC1)N/N=C/c1ccccc1O	22µM*	-4%	?	?	?	39
N#Cc1nc(-c2ccc(OCc3ccc(Cl)cc3)cc2)oc1N1CCCC1	17%	/	/	1%	/	/
CN(C)CC(CCC(CN(C)C)C(=O)c1ccccc1)C(=O)c1ccccc1 (centres undefined)	?	28µM*	13µM*	11µM*	-31%	/
CC(NCC(=O)Nc1ccccc1C(=O)NC1CC1)c1ccc(Cl)cc1 (centres undefined)	-14%	20µM*	/	-7%	/	-12
CN(C)CCC=C1c2ccccc2CCc2ccccc21	?	?	12µM*!	-16%	9.2µM*	?
CCN(CC)S(=O)(=O)c1ccc(NC(=O)c2ccc(N3CCCC3=O)cc2)cc1	-19%	?	?	-12%	?	-76*
COC(=O)CCCn1c(-c2ccc(C)cc2)c(C)n2c3c(=O)n(C)c(=O)n(C)c3nc12	-8%	?	1%[46.1 µM]	1%	?	-14
N/C(Cc1ccc(Cl)cc1)=N\OC(=O)CCc1ccccc1	i	-20%	/	-19%	/	18
Cc1ccc(NC(=O)C2CCN(c3nc4ccccc4nc3C(F)(F)F)CC2)cc1F	1%	?	/	1%	-18%[46.1 µM]	-3
COc1cc(NC(=O)c2cccs2)c(C(=O)OCC(=O)c2cc(C)n(-c3ccccc3)c2C)cc1OC	-17%	4µM*	3.5µM*	-2%	?	-34
Cc1ccc(-c2nc(C(=O)NCCCN(C)C)cc3c2[nH]c2ccccc23)cc1	?	?	/	?	/	-98*
O=C(NNc1nc2c(F)cc(F)cc2s1)c1ccccc1	-19%	13%	?	-8%	5%[46.1 µM]	-70*
C=CCN1CCN(C(c2ccc(Cl)cc2)c2nnnn2CCc2ccc(OC)c(OC)c2)CC1 (centres undefined)	i	-5%	-17%[46.1 µM]	-19%	-9%	-101*
